Measurements published in paper PMC5540273 (PLoS ONE, 2017).
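Also: kd values determined as follow-up on hits from a single-replicate KINOMEscan panel screen.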

## O=C(Nc1n[nH]c2cc(-c3ccsc3)ccc12)C1CC1 [SB-732932]
PRKD1
  Kd: > 10000 nM

## CN1c2ccc(-c3ccc(C(N)=O)cc3)cc2-c2[nH]ncc2S1(=O)=O
PRKD2
  Kd: > 10000 nM

## CC[C@@H]1CO[C@H](C(=O)Nc2ccccc2)CN1c1cc(-c2ccc3c(N)n[nH]c3c2)nc(NC)n1 [GSK2376236]
PRKX
  Kd: 130 nM

## CNc1nc(-c2ccc3c(N)n[nH]c3c2)cc(N2C[C@@H](C(=O)Nc3ccccc3)CC[C@H]2C)n1 [GSK2298859]
PRKX
  Kd: 65 nM

## Cc1ccc(NC(=O)Nc2ccc(Cl)cc2)cc1-c1ccc(C(=O)Nc2ccncc2)cc1 [GSK1398472]
RAF1
  Kd: 350 nM

## Cc1ccc(NC(=O)Nc2ccc(Cl)c(C(F)(F)F)c2)cc1-c1ccc(C(=O)Nc2ccncc2)cc1 [GSK1398470]
RAF1
  Kd: 340 nM

## Fc1ccc(-c2nn3cccc(F)c3c2-c2ccncc2)cc1 [GW475620]
RET
  Kd: > 10000 nM

## CNCc1ccc2nc(NC(=O)c3ccc(C(C)(C)C)cc3)cn2c1
RIOK2
  Kd: > 10000 nM

## CC(C)c1cc(-c2ccc3c(N)n[nH]c3c2)nc(N)n1 [GSK2250882]
RIOK3
  Kd: 440 nM

## Nc1cccc(-c2ccc3c(N)n[nH]c3c2)n1 [GSK2192730]
RIOK3
  Kd: 490 nM
